This is an account of results in paper PMC11062922 (Nature Chemical Biology, 2023).

What all share (design): species or system human, MV4-11 + K-562 + COLO205 + SK-N-BE2 + OVCAR-8
Assay [1] deals with STK11. As to conditions: read-out: apparent Kd; compound concentrations:100 nM and 1000 nM (sheet 'Samples'); n = 1.
The test system of assay [2] is PRKCA. The following applies: read-out: apparent Kd; compound concentrations:100 nM and 1000 nM (sheet 'Samples'); n = 1.
The subject of assay [3] is PIM1. The following applies: read-out: apparent Kd, compound concentrations: 100 nM and 1000 nM (sheet 'Samples'), n = 1.
The test system of assay [4] is STK26. The following applies: read-out: apparent Kd, n = 1.
In assay [5] the test system is MAP3K1. The following applies: read-out: apparent Kd, n = 1.
The test system of assay [6] is RAB5C. As to conditions: read-out: apparent Kd; compound concentrations:100 nM and 1000 nM (sheet 'Samples'); n = 1.
The subject of assay [7] is MAP4K3. As to conditions: read-out: apparent Kd; compound concentrations: 100 nM and 1000 nM (sheet 'Samples'), CATDS: 5.6013670337788E-2; n = 1.
Assay [8] relates to MET. As to conditions: read-out: apparent Kd, compound concentrations: 100 nM and 1000 nM (sheet 'Samples'), n = 1.
Assay [9] concerns TAOK3. As to conditions: read-out: apparent Kd; compound concentrations: 100 nM and 1000 nM (sheet 'Samples'), CATDS: 3.3504953987682898E-2; n = 1.
In assay [10] the test system is AXL. As to conditions: read-out: apparent Kd; compound concentrations: 100 nM and 1000 nM (sheet 'Samples'), CATDS: 1.37984345324301E-2; n = 1.
The subject of assay [11] is FGFR1. The following applies: read-out: apparent Kd; compound concentrations: 100 nM and 1000 nM (sheet 'Samples'), CATDS: 1.6795329465602301E-2; n = 1.
The subject of assay [12] is NUAK2. As to conditions: read-out: apparent Kd; compound concentrations: 100 nM and 1000 nM (sheet 'Samples'), CATDS: 9.7596009365087198E-3; n = 1.
Assay [13] relates to AIFM1. As to conditions: read-out: apparent Kd, n = 1.
The test system of assay [14] is MAPK1. As to conditions: read-out: apparent Kd, n = 1.
The test system of assay [15] is PRKCQ. As to conditions: read-out: apparent Kd; compound concentrations: 100 nM and 1000 nM (sheet 'Samples'), CATDS: 0.114661548989235; n = 1.
Assay [16] concerns MST1R. As to conditions: read-out: apparent Kd; compound concentrations:100 nM and 1000 nM (sheet 'Samples'); n = 1.
Setting [17] is: compound concentrations:100 nM and 1000 nM (sheet 'Samples').

Where two headings read alike, the source gives them in different places.

Consider `COc1cccc(-c2c[nH]c3c(N/N=C/c4ccncc4)ncnc23)c1` [GW814408X], for which, in [1], the potency estimated from few doses is 1900 nM.

With `N#Cc1cccc(Nc2nccc(-c3cnn4ncccc34)n2)c1` [GW778894X], the potency estimated from few doses in assay [2] is 1180 nM.

As for `O=S(=O)(CCOCc1ccc(-c2ccc3ncnc(Nc4ccc(OCc5cccc(F)c5)c(Cl)c4)c3c2)o1)c1ccccc1` [GW615311X], the potency estimated from few doses in assay [3] (CATDS: 3.06146278904708E-2) was 1120 nM; in [4] (compound concentrations: 100 nM and 1000 nM (sheet 'Samples'), CATDS: 2.23099896492461E-2), 2340 nM.

In the case of `COc1cc2ncn(-c3cc(OCc4cccs4)c(C(N)=O)s3)c2cc1OC` [GSK312948A], the potency estimated from few doses was 1470 nM in [5] (setting [17]) and 1450 nM in [6].

Regarding `Nc1nc(N)c2nc(-c3ccccc3)[nH]c2n1` [SKF-12778], the potency estimated from few doses in [1] was 1740 nM.

As to `COc1cccc(-n2cnc3c(N/N=C/c4ccncc4)ncnc32)c1` [GW813360X], the potency estimated from few doses in [5] (compound concentrations: 100 nM and 1000 nM (sheet 'Samples'), CATDS: 0.17625774536474501) is 1040 nM.

As for `Nc1ncc(-c2cn[nH]c2)c2scc(-c3ccc4c(c3)CCN4C(=O)Cc3ccccc3)c12` [GSK2593067A], the potency estimated from few doses in [7] was 2210 nM.

On to `CN1CCN(Cc2ccc(NC(=O)Nc3ccc(N(C)c4ccnc(Nc5ccc(CS(C)(=O)=O)cc5)n4)cc3)cc2)CC1.Cl` [GW827654A], for which, in [8] (CATDS: 3.7030406739302302E-2), the potency estimated from few doses is 1380 nM.

Consider `CN1CCc2ccc(Nc3nccc(-c4c(-c5cccc(NC(=O)c6c(F)cccc6F)c5)nc5ccccn45)n3)cc2C1.Cl` [GSK1010829B], for which, in assay [9], the potency estimated from few doses is 1490 nM.

Consider `CNC(=O)c1ccccc1Nc1nc(Nc2cccc(CS(C)(=O)=O)c2)ncc1C.O=CO` [GSK1520489A], for which the potency estimated from few doses in assay [10] is 374 nM; in [11] it was 213 nM; in assay [8] (CATDS: 7.7828561887260297E-2), 12.2 nM; in assay [12], 1500 nM.

Turning to `CC(=O)c1c(-c2ccncc2)[nH]c(-c2ccncc2)c1C` [GW493036X], the potency estimated from few doses in assay [6] is 1600 nM.

Consider `CCCCCNC(=O)[C@@H]1CCCN2C(=O)CC[C@H](NC(=O)[C@H](Cc3ccc(OP(=O)(O)O)cc3)NC(C)=O)C(=O)N12` [RO0324694-000], for which the potency estimated from few doses in assay [13] (setting [17]) is 1670 nM.

On to `Cc1[nH]nc2c1N=C(c1ccccc1Cl)c1cc([N+](=O)[O-])ccc1N2` [RO0274406-000], for which the potency estimated from few doses in assay [14] (compound concentrations: 100 nM and 1000 nM (sheet 'Samples'), CATDS: 7.1630348262951699E-2) was 1230 nM.

As for `Cc1ccc(C(=O)NC2CC2)cc1-c1ccc2[nH]ncc2c1` [GW820759X], in [13] (compound concentrations: 100 nM and 1000 nM (sheet 'Samples'), CATDS: 0.35268476986263803), the potency estimated from few doses was 1040 nM.

On to `COc1cc2ncn(-c3cc(OCc4sccc4Cl)c(C(N)=O)s3)c2cc1OC` [GSK448459A], for which the potency estimated from few doses in assay [5] (setting [17]) is 511 nM.

Turning to `COc1cc2ncn(-c3cc(O[C@H](C)c4ccccc4Cl)c(C(N)=O)s3)c2cc1OC` [GSK237701A], the potency estimated from few doses in assay [5] (setting [17]) is 398 nM.

`Nc1c(C(=O)c2ccccc2)cnn1-c1ccc(F)cc1` [RO1151246-000]: the potency estimated from few doses in [4] (setting [17]) was 1890 nM.

With `COc1ccc(C2=C(c3cn(C)c4ccccc34)C(=O)NC2=O)cc1OC` [RO3206363-000], the potency estimated from few doses is 82.8 nM in assay [15]; 1450 nM in assay [4] (compound concentrations: 100 nM and 1000 nM (sheet 'Samples'), CATDS: 3.3943818014748203E-2).

Take `Fc1cccc(COc2ccc(Nc3ncncc3C#Cc3ccccc3)cc2Cl)c1` [GW651576X]: the potency estimated from few doses in [4] (compound concentrations: 100 nM and 1000 nM (sheet 'Samples'), CATDS: 5.7539827795964102E-2) was 1350 nM.

As for `COc1cc(F)c(F)c(F)c1C(=O)c1cnc(NC2CCN(S(C)(=O)=O)CC2)nc1N` [RO4600703-000], the potency estimated from few doses was 939 nM in assay [13] (setting [17]) and 1580 nM in assay [14] (setting [17]).

For the molecule `CC(=O)Nc1ccc2c(C3=C(c4cn(C)c5ccccc45)C(=O)NC3=O)cn(C)c2c1` [RO0317596-000], in assay [14] (compound concentrations: 100 nM and 1000 nM (sheet 'Samples'), CATDS: 0.12847476759448101), the potency estimated from few doses is 1100 nM.

Regarding `COc1cc(N2CCN(C(C)C)CC2)ccc1Nc1nc(Nc2cccc(F)c2C(=O)O)c2cc[nH]c2n1` [GSK1819799A], in [3] (CATDS: 4.9008652633002601E-2), the potency estimated from few doses was 1330 nM.

On to `Cl.Oc1ccc2ncnc(Nc3ccc(OCc4ccccc4)cc3)c2c1` [GI262866A], for which the potency estimated from few doses in [14] (setting [17]) was 617 nM.

With `NC(=O)c1cccnc1COc1cc(-c2ccc(N3CCOCC3)nc2)cc2ncccc12` [BI01125081], the potency estimated from few doses in [16] was 1120 nM.

For `Cl.Fc1cccc(COc2ccc(Nc3ncnc4cc(-c5ccc[nH]5)sc34)cc2Cl)c1` [GW693881A], the potency estimated from few doses in assay [13] (compound concentrations: 100 nM and 1000 nM (sheet 'Samples'), CATDS: 0.160865216132973) is 1350 nM.
